{"source": "PubChem BioAssay (EPA / NIEHS)", "note": "Activity calls are given as the source filed them. Rule for the calls: active = hit-call score of the fitted dose curve at least 0.9, where 1 is the maximum; inactive = score below 0.9.", "data": [{"read-out": "Early growth response protein 1 (EGR1) transcription factor, EGR1 (gene 1958)", "experiment": "LTEA_HepaRG_EGR1: Life Technologies and Expression Analysis (LTEA) Assay for Early growth response protein 1 (EGR1) transcription factor using HepaRG (AID 2283490)", "conditions": "mRNA level, 48 h; actives raise or lower the signal", "procedure,_shortened": "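EGR1 transcript levels quantified by qRT-PCR (Fluidigm arrays) against three housekeeping genes after 48 h chemical exposure of HepaRG cells. Eight-point half-log series topping at 100 uM, 0.5% DMSO vehicle, analyzed for gain or loss.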", "values": [{"compound": "O=C1c2ccccc2C(=O)N1CCc1noc(-c2ccc(CN3CCCCCC3)s2)n1", "outcome": "inactive"}, {"compound": "CC(C)(C)c1cc(/C=C2\\SC(N)=NC2=O)cc(C(C)(C)C)c1O", "AC50": "50 µM (active)"}, {"compound": "O=c1c(-c2ccc(O)cc2)coc2cc(O)cc(O)c12", "outcome": "inactive"}, {"compound": "O=C(O)c1ccccc1C(=O)OCc1ccccc1", "outcome": "inactive"}, {"compound": "CCN(Cc1cccc(S(=O)(=O)O)c1)c1ccc(C(=C2C=CC(=[N+](CC)Cc3cccc(S(=O)(=O)O)c3)C=C2)c2ccccc2S(=O)(=O)[O-])cc1", "outcome": "inactive"}, {"compound": "O=CCCCC=O", "outcome": "inactive"}, {"compound": "c1ccc2ccccc2c1", "outcome": "inactive"}, {"compound": "O=C=NCCCCCCN=C=O", "outcome": "inactive"}, {"compound": "CO[C@H]1/C=C/O[C@@]2(C)Oc3c(C)c(O)c4c(O)c(c(/C=N/N5CCN(C)CC5)c(O)c4c3C2=O)NC(=O)/C(C)=C\\C=C\\[C@H](C)[C@H](O)[C@@H](C)[C@@H](O)[C@@H](C)[C@H](OC(C)=O)[C@@H]1C", "outcome": "inactive"}, {"compound": "OC12N=C(c3ccccc3)SC1Cc1cc(Cl)ccc12", "note": "(stereo not given)", "outcome": "inactive"}, {"compound": "Clc1ccccc1C(c1ccccc1)(c1ccccc1)n1ccnc1", "AC50": "71.5 µM (active)"}, {"compound": "CCCC(=O)OCCC(C)C", "outcome": "inactive"}, {"compound": "CC(=O)N1CCN(c2ccc(OC[C@H]3CO[C@](Cn4ccnc4)(c4ccc(Cl)cc4Cl)O3)cc2)CC1", "AC50": "38.4 µM (active)"}, {"compound": "Cc1cn([C@H]2C[C@H](N=[N+]=[N-])[C@@H](CO)O2)c(=O)[nH]c1=O", "outcome": "inactive"}, {"compound": "c1ccc(C[n+]2cccc3ccccc32)cc1", "outcome": "inactive"}, {"compound": "CC/C(=C(/CC)c1ccc(O)cc1)c1ccc(O)cc1", "AC50": "77.4 µM (active)"}, {"compound": "CC(C)(c1cc(Br)c(O)c(Br)c1)c1cc(Br)c(O)c(Br)c1", "AC50": "76.1 µM (active)"}, {"compound": "NCc1cccc(C2CCN(C(=O)c3ccc(C#Cc4ccccc4F)o3)CC2)c1", "outcome": "inactive"}, {"compound": "O=C(O)Cn1c(=O)n(Cc2ccc(Br)cc2F)c(=O)c2ccc(Cl)cc21", "outcome": "inactive"}, {"compound": "CC1=CC(=O)/C(=C(/C)O)C(=O)O1", "outcome": "inactive"}, {"compound": "O=C(O)c1ccccc1-n1cc(C(=O)O)c(=O)c2cc(Nc3c(F)cc(F)cc3Cl)c(Cl)cc21", "outcome": "inactive"}, {"compound": "CN1C(=O)CC[C@H]1c1cccnc1", "outcome": "inactive"}, {"compound": "Oc1ccccc1", "outcome": "inactive"}, {"compound": "CN(C)c1ccc(C(=C2C=CC(=[N+](C)C)C=C2)c2ccc(N(C)C)cc2)cc1", "AC50": "67.6 µM (active)"}, {"compound": "O=C(OCCCCCCOC(=O)c1ccccc1)c1ccccc1", "outcome": "inactive"}, {"compound": "O=c1ccc2ccccc2o1", "outcome": "inactive"}, {"compound": "CCCCOC(=O)CC(CC(=O)OCCCC)(OC(C)=O)C(=O)OCCCC", "outcome": "inactive"}, {"compound": "O=C(Nc1ccc(Cl)cc1)Nc1ccc(Cl)c(Cl)c1", "AC50": "12.6 µM (active)"}, {"compound": "CC(O)CC(C)(C)O", "note": "(stereo not given)", "outcome": "inactive"}, {"compound": "CCCCCCCCOC(=O)c1cc(O)c(O)c(O)c1", "outcome": "inactive"}, {"compound": "CC[C@H](NC(=O)c1cc(F)ccc1NS(=O)(=O)c1cccc2cccnc12)c1ccccc1", "outcome": "inactive"}, {"compound": "CN(C)C(=O)C1(N2CCCCC2)CCN(CC[C@@]2(c3ccc(Cl)c(Cl)c3)CN(C(=O)c3ccccc3)CCO2)CC1", "AC50": "53.1 µM (active)"}, {"compound": "CC1(C)NC(=O)N(c2ccc([N+](=O)[O-])c(C(F)(F)F)c2)C1=O", "outcome": "inactive"}, {"compound": "CCCCCCCCCCCC[N+](C)(C)C", "AC50": "83.9 µM (active)"}, {"compound": "Cc1ccc2oc(CN(Cc3ccccc3)C(=O)Nc3c(F)cc(F)cc3F)c(-c3ccc(Cl)cc3)c2c1", "outcome": "inactive"}]}]}
